Bioassay records: PubChem BioAssay, National Center for Advancing Translational Sciences (NCATS)
VDR inh – vitamin D3 receptor (human) inhibition | VDR-SRC2-3 peptide fluorescence polarization, 2 h | 400,000 tested, 0.93% active | Potency, µM, for inactives: max response, negative = inhibition, usual class: inhibitors | P11473 | AID 504847
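After 23 nl compound addition and a short centrifugation, plates sat for 2 hours at ambient temperature; polarization of fluorescence then indicated loss of VDR binding to peptide SRC2-3.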
TrxR1 inh – blocks rat thioredoxin reductase 1; O89049; recombinant rTrxR1, NADPH fluorescence consumption, selenite substrate; Potency, µM (highest dose often 114 µM), for inactives: top-dose activity change, negative = inhibition, most hits filed as inhibitors; 390,000 tested, 1% active; also: nearly all actives have a fitted effect of over 65% in size
Target sequence (O89049 whole entry, looked up): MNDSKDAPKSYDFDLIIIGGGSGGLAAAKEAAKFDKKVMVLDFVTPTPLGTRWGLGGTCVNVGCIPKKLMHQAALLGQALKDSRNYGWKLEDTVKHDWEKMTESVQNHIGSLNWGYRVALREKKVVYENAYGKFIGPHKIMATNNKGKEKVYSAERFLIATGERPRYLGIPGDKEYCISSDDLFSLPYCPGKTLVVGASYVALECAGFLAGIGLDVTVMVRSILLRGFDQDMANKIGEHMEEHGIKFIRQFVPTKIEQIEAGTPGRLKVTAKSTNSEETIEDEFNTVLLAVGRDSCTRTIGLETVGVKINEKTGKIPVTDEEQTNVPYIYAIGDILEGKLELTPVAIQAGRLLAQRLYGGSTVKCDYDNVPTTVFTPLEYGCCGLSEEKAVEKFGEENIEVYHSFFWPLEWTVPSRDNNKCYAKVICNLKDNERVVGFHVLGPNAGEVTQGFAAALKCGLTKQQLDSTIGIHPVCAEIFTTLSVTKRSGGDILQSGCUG
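Rat TrxR1 (90 nM in the dispensed reagent) was pre-reduced with 400 uM NADPH for 5 min at room temperature, then incubated with compound for 15 min. After 400 uM selenite was added, NADPH fluorescence (Ex 340/Em 450 nm) was followed for 8 min.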
PLK1 PBD block – inhibitors of human PLK1 polo-box domain binding; P53350; Plk1 PBD binding of FITC phosphopeptide, fluorescence polarization; Potency, µM, for inactives: max response, negative = inhibition, hits mostly inhibitors; 360,000 tested, 2.8% active; also: series mostly up to about 57 µM; nearly all actives have a fitted effect of over 65% in size
Sfp inh – Sfp phosphopantetheinyl transferase inhibition; Q9F4F7; AID 1490; Potency, µM, without a hit: largest response in the series, negative = inhibition, actives largely listed as inhibitors; 310,000 tested, 3.5% active; Biochemical Sfp PPTase activity, qHTS;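 also: the enzyme is Sfp with the accession as filed and its product quenches rhodamine fluorescence; 0% = enzyme reaction without inhibitor and -100% = no enzyme wells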
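Buffer: 50 mM Hepes-Na pH 7.6, 10 mM MgCl2, 0.01% Nonidet P-40, 0.01% BSA. Enzyme 15 nM, pre-exposed to compound 15 min; substrates then added and fluorescence change tracked over 30 min.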
IDH1 R132H inh – inhibitors of human mutant IDH1 R132H; IDH1-R132H enzyme, NADPH consumption, diaphorase/resazurin fluorescence; Potency, µM (titrated, usually from 76.6 µM), without a hit: at the top dose activity change, negative = inhibition, most hits filed as inhibitors; 390,000 tested, 0.093% active; also: nearly all actives have a fitted effect of over 65% in size
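IDH1-R132H (0.5 ug/mL dispensed) in pH 7.5 Tris buffer was preincubated 30 min with compound, then given a substrate mix of 0.016 mM NADPH and 2 mM alpha-KG for 80 min at room temperature; remaining NADPH was read by diaphorase/resazurin fluorescence.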
TrxR1 substrate – rat thioredoxin reductase 1 substrate activity; O89049; purified TrxR1 substrate turnover, NADPH consumption readout; Potency, µM (titrated, usually from 114 µM), for the others: at the top dose activity change, negative = substrate turnover; 390,000 tested, 0.01% active; AID 588456; also: nearly all actives have a fitted effect of over 50% in size
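Rat TrxR1, dispensed at 90 nM, was prereduced with 400 uM NADPH (final) for 5 min at ~22 deg C, then incubated with compound 15 min before 400 uM selenite. A first-read NADPH fluorescence drop versus no-compound background flagged substrates.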
* hit, by the source's call; ? = inconclusive; . = no result given; [ ] = remark or other dose. Sampled rows, rich in hits. Any-hit rate of the full collection: about 5.2%. Calls follow the shape of the dose curve; as a rule, active = well fitted curve in the direction sought with a large enough effect; inconclusive = small, poorly fitted or top-dose-only effect, or another doubt; inactive = no such curve, though single readings can be large; an effect the other way counts as inactive or inconclusive. Unless noted, % is scaled to controls: 0 for no effect and ±100 for the full control effect; potency is read from the fitted curve at half-maximal effect.

SMILES | VDR inh | TrxR1 inh | PLK1 PBD block | Sfp inh | IDH1 R132H inh | TrxR1 substrate
COc1cccc(Cn2nnc(C(=O)Nc3cc(C)ccc3OC)c2N)c1 | ? | 2%[57.1 µM] | 27µM* | 32% | -1% | -1%[57.1 µM]
CCNC(=S)Nc1ccc(OCC)cc1 | -11% | -16% | -16% | 14% | 1% | -7%
COc1cc(/C=C2\C(=N)N3N=CSC3=NC2=O)cc(Br)c1OC(=O)c1ccco1 | ? | -24% | ? | 4% | 8% | -8%
CCOc1ccc(-c2nc3c(c(SCC(=O)Nc4ccccc4C)n2)Cc2ccccc2O3)cc1 | 2% | 14% | . | . | 13% | -2%
COc1ccc2nc(NNC(=O)c3cc(=O)c4ccccc4o3)sc2c1 | 32µM* | -1% | -12% | 13µM* | 8% | -4%
N#Cc1ccc(-c2nc3ccc(Cl)cn3c2Cc2cccc(Cl)c2)cc1 | . | . | -11% | . | . | .
CC(C)CCn1nnc2sc(-c3ccccc3)cc2c1=O | 5% | -2% | . | . | . | 6%
C=CCNC(=O)C(=O)NCC(c1ccc2c(c1)OCO2)N1CCN(c2ccc(F)cc2)CC1 (stereo not drawn) | ? | 4% | 24µM* | 9% | 2% | -1%
CCc1cc2c(-c3ccccc3)cc(=O)oc2cc1OCC(C)=O | -20% | -11%[57.1 µM] | -16% | 2% | -5% | 14%
Cc1cc(C)c2nc(N3C(=O)C(O)=C(C(=O)c4ccco4)C3c3cccc(O)c3)sc2c1 (stereo not drawn) | 79µM* | ? | 27µM* | . | 37µM* | -5%
C[C@H](NC(=O)OC(C)(C)C)c1nnc(SCc2c(F)cccc2Cl)o1 | 89µM* | 39%[11.4 µM] | . | . | -3% | -1%
CCOC(=O)N/N=C1/C[C@@H](O)[C@@H](O)[C@@H]2[C@@H]3C(=O)N(Cc4ccccc4)C(=O)[C@H]3CC[C@@H]12 | . | . | . | 24% | . | .
Cc1ccc(N(Cc2cc3ccccc3[nH]c2=O)C(=O)c2ccco2)c(C)c1 | 14% | -22% | -8% | -9% | 4% | -2%
NS(=O)(=O)c1ccc(NS(=O)(=O)c2ccc(C3CNC(=O)C3)cc2)cc1 (stereo not drawn) | ? | 4%[57.1 µM] | 30µM* | 14% | -3% | 8%[0.0914 µM]
CCC(C)(C)c1ccc(OCCCC[n+]2cccc(C)c2C)c(C(C)(C)CC)c1 | 1% | 1% | -1% | 45µM* | 1% | -4%
Cc1cccc(C)c1NC(=O)C1CCCN1S(=O)(=O)c1ccccc1 (stereo not drawn) | -22% | 10% | 1% | 29% | 0% | 2%
CN(Cc1ccco1)c1nc(-c2cccc(C#N)c2)nc2ccccc12 | 45µM* | . | . | -27% | . | .
O=c1[nH]c(/C=C/c2ccc3c(c2)OCO3)c([N+](=O)[O-])c(=O)[nH]1 | . | . | . | 14% | . | .
O=C(/C(=N\O)n1cncn1)c1ccc(Cl)cc1Cl | 11% | 8%[57.1 µM] | 2% | 25% | 4% | 2%[57.1 µM]
Cc1ccc(NC(=O)CSc2ccc(-c3ccco3)nn2)c(C)c1 | 0% | ? | -6% | 56µM* | -3% | -2%
O=C1CN(S(=O)(=O)c2cc(Br)ccc2Br)CCN1 | 17% | 13% | -3% | . | 5% | 1%
CC(c1ccccc1)N1C(=O)/C(=C/c2ccncc2)SC1=S (stereo not drawn) | 45µM* | -7% | -27% | -30% | ? | -5%
CCOC(=O)C1=C(CSc2nc3c(cc2C#N)CCC3)OC(N)=C(C#N)C1c1ccccc1 (stereo not drawn) | 9% | ? | 17µM* | 20µM* | 0% | 11%
CCCOC(=S)N/C(=N\S(=O)(=O)c1ccccc1)c1ccccc1 | -14% | -17% | 28µM* | 16µM* | 4% | 0%
CCn1c(SCC(=O)N/N=C/C=C\c2ccco2)nc2ccccc21 | ? | ? | -19% | 10µM* | 17% | -15%
SMILES | VDR inh | TrxR1 inh | PLK1 PBD block | Sfp inh | IDH1 R132H inh | TrxR1 substrate
O=C(Nc1cccc(F)c1)N1CCC2(CC1)CCN(C(=O)c1cc(C(F)(F)F)cc(C(F)(F)F)c1)CC2 | -7% | . | . | 6% | . | .
CCOc1ccc(C[C@H]2NC(=O)CCSSC[C@@H](C(=O)N3CCC[C@H]3C(=O)N[C@@H](CCCN)C(=O)NCC(N)=O)NC(=O)[C@H](CC(N)=O)NC(=O)[C@H]([C@@H](C)O)NC(=O)[C@H]([C@@H](C)CC)NC2=O)cc1 | 38% | . | . | -7% | . | .
CCOc1ccc(Cc2n[nH]c(=S)n2N)cc1 | -9% | -5%[57.1 µM] | ? | 56µM* | -1% | 10%[57.1 µM]
CCC1(CC)NC(=O)N(CC(=O)OCC(=O)Nc2ccc(OC(F)(F)F)cc2)C1=O | -13% | 5% | -7% | . | -3% | -2%
Cc1nc(N2CCOCC2)c2nc(-c3ccccc3)n(CCCN(C)C)c2n1 | . | . | . | 35% | . | .
CC(C)(C)c1cc(-c2n[nH]c(=S)n2-c2ccc(Cl)cc2)n[nH]1 | ? | 9%[57.1 µM] | 30µM* | ? | 4% | 6%[57.1 µM]
O=C([O-])[C@@H]1[O][Sb+]([O][Sb+]2[O][C@H]([C@H](O)CO)[C@H](O)[C@H](C(=O)[O-])[O]2)[O][C@H]([C@H](O)CO)[C@@H]1O | -15% | . | . | -2% | . | .
C[C@](N)(COP(=O)(O)O)C(=O)O | -6% | . | . | -30% | . | .
COc1ccc(-c2cc(C(F)(F)F)nc(SCCC(=O)Nc3c(C)cccc3C)n2)cc1 | -16% | 18% | . | . | -15% | 5%
COc1ccccc1N(CC(=O)NC(C)(C)C)S(=O)(=O)c1cccs1 | ? | 6%[57.1 µM] | 27µM* | -13% | 23% | -6%
Cc1ccc(OC(=O)NC2CCS(=O)(=O)C2)cc1C (stereo not drawn) | 10% | -11%[57.1 µM] | -3% | 19% | 4% | 7%[57.1 µM]
COC(=O)c1c(NC(=S)Nc2cc(OC)c(Cl)cc2OC)sc2c1CCCCC2 | -9% | -14% | -24% | ? | 2% | -9%
O=c1c(C(c2ccccc2)c2c(O)nc3n(c2=O)CCS3)c(O)nc2n1CCS2 | -4% | 7.1µM* | ? | -3% | -1% | -3%
COc1ccc(CNc2nc(-c3ccc(N(C)C)cc3)nc3ccccc23)c(OC)c1 | 35µM* | . | . | 18µM* | . | .
CC1(C(=O)Nc2cnc3ccccc3c2)CCN1Cc1ccccc1OC(F)F (stereo not drawn) | . | . | 5% | . | . | .
COc1ccc(C(=O)NCc2nnc(SCC(=O)c3ccccc3)n2C)cc1OC | -1% | -7% | -1% | . | 13% | -5%
O=C(O)CNC(=O)/C(=C/c1ccco1)NC(=O)/C=C/c1ccccc1 | -4% | 11% | -1% | 56µM* | 2% | 4%
CCc1ccc(NC(=O)Nc2nnc(N(C)C3CCCCC3)s2)cc1 | 14% | 2% | . | . | 12% | -5%
Cc1nn(-c2ccccc2)c(Cl)c1/C=N/Nc1ccc(Cl)c(C(=O)O)c1 | -11% | -3%[57.1 µM] | ? | 2% | 5% | -14%
CCCn1c(SCc2ccc(Cl)cc2)nc2c1c(=O)[nH]c(=O)n2C | -22% | 17%[57.1 µM] | 21µM* | 8% | 10% | 7%[57.1 µM]
CCOc1ccc(/C=C/C(=O)c2ccc(-c3ccccc3)cc2)cc1 | -17% | 15%[57.1 µM] | -24% | 2% | 4% | 10%[57.1 µM]
O=C(COC(=O)c1cc([N+](=O)[O-])ccc1Cl)NC1CCCC1 | -1% | ? | 3% | 10% | 5% | -8%
Cc1ccc(CNC(=O)Cn2ccn(-c3ccc(F)cc3)c(=O)c2=O)cc1 | 7% | 24% | . | . | 0% | 9%[11.4 µM]
